# Test results taken from ChEMBL document CHEMBL3988442, “University of Dundee, Small-Polar-MMV Screening Library” (2021).
# The whole screen tested about 48,000 compounds, of which about 13,000 (27%) showed an effect of 50% or more. The list shows a part of the results.
# Test system: Wolbachia pipientis
# Assay: Anti-Wolbachia Cell-Based Screen
# Format: functional
# Set-up: scale not given: in the data most compounds retested in dose-response had high values
# Conditions: 5 µM
row,Structure (SMILES),Percent Effect
1,CSc1nccc(N2CCC(NCCN3CCOCC3)CC2)n1,-2.784%
2,CCn1c(C)nnc1SCCNC(=O)Cn1cnc2ccccc2c1=O,1.964%
3,CC(=O)NCC1CCN(C(=O)c2csc(-c3ccc(C)cc3C)n2)CC1,-1.979%
4,Cc1ccc2c(n1)N(CCn1cccn1)CCN(C(=O)CC1CC1)C2.O=C(O)C(F)(F)F,5.383%
5,CCN1C(=O)C2(CCOCC2)c2cc(NC(=O)c3csnn3)ccc21,5.242%
6,CC1C(=O)Nc2cccnc2N1S(=O)(=O)c1cc(F)cc(F)c1 (stereo not drawn),-12.84%
7,CC(C)N(C)S(=O)(=O)c1ccc2c(c1)CCN(C(=O)c1cccnn1)C2,105.4%
8,CN(Cc1cccnc1)CC1CCOc2ccccc2C1 (stereo not drawn),1.385%
9,NC(=O)C(NCc1ccc(Cl)s1)c1ccccc1 (stereo not drawn),-5.898%
10,CC(C)C(=O)NCCCn1ncc2c(Cl)cccc21,-4.05%
11,CCc1nc(CN2CCC(C(=O)N(C)C)CC2)cs1,-2.315%
12,CCOCC(=O)N(C)Cc1nc(C(F)(F)F)cs1,102.1%
13,O=C(c1ccncc1)N1CCN(c2ccc(F)cc2Cl)CC1,2.697%
14,Cc1ccc(-c2ccnc(NC(C)c3c(C)n[nH]c3C)n2)c(C)n1 (stereo not drawn),5.666%
15,O=C(O)Cn1ccc(=O)c2ccc(Cl)cc21,126.4%
16,O=S(=O)(c1ccc(F)c(F)c1)n1cc(Cl)cn1,96.85%
17,Cc1nccn1-c1ccc(=O)n(CCNC(=O)Cc2ccccc2)n1,251.7%
18,Cn1ccnc1SCCNC(=O)c1cc(S(N)(=O)=O)ccc1F,-8.563%
19,COc1cc(C(=O)N2CC3(CCNCC3)c3cc(Cl)ccc32)ccn1.O=C(O)C(F)(F)F.O=C(O)C(F)(F)F,123.4%
20,Cc1ccc(CN(C)Cc2nc3c(cnn3C)c(=O)[nH]2)o1,10.6%
21,N#Cc1cccnc1NCCNC(=O)N1CCSCC1,-7.557%

row,Structure (SMILES),Percent Effect
1,Cc1nc(C)n(CC2CCCN2Cc2cn3c(C)cccc3n2)n1 (stereo not drawn),-8.673%
2,O=C(N[C@@H]1CN(Cc2ccco2)[C@@H]2CCCO[C@@H]21)c1cscn1,106.9%
3,CCC(Nc1nnnn1-c1ccccc1)C(=O)NCc1cccs1 (stereo not drawn),-3.486%
4,CC(=O)N1CCCC(c2cccc(-n3ccnc3)n2)C1 (stereo not drawn),108.7%
5,COCc1ncc(CN2CCN(C)C(=O)C2C)cn1 (stereo not drawn),4.151%
6,CC(=O)N1CC2(CCN(Cc3ccc(Cl)cc3)C2)Cc2ccccc21 (stereo not drawn),116.3%
7,O=C(c1ccno1)N1CCN2C(=O)N(Cc3ccc(F)cc3)C[C@H]2C1,-2.469%
8,COCC(C)(C)NC(=O)CC(c1ccccc1)C(F)(F)F (stereo not drawn),0.4415%
9,CCc1nnc(CN2CCC(C3CCCCCN3C(=O)C3CC3)CC2)o1 (stereo not drawn),5.041%
10,Cn1cc(S(=O)(=O)NCC2CCN(C(=O)Oc3ccccc3)CC2)cn1,-5.514%
11,Cn1nnc2c1C(COCC1CC1)CN(C(=O)C1=CCCC1)C2 (stereo not drawn),-1.372%
12,COCC(c1cccc(C(F)(F)F)c1)N(C)C(=O)c1cc(C)n[nH]1 (stereo not drawn),-9.299%
13,COCC(=O)N[C@H](C)c1onc(-c2ccc(F)cc2)c1C(=O)O,-10.17%
14,Cc1ncc(C(=O)N2C[C@H]3CC[C@@H]2CN(S(=O)(=O)N(C)C)C3)c(C)n1,4.102%
15,O=C(NCc1nn(-c2ccccc2)c2c1CCC2)NC1CC1,-2.781%
16,Cc1nc[nH]c1-c1nnc(SCC(=O)O)n1-c1ccccc1C(F)(F)F,-17.22%
17,COc1ccc(CNCc2c(C)nn(C)c2N2CCOCC2)cc1,6.012%
18,CC(c1ccc(F)c(F)c1)N(C)CCS(=O)(=O)CCC(N)=O (stereo not drawn),2.944%
19,COc1ccc(-c2n[nH]cc2CN(C)CCc2scnc2C)c(F)c1,-15.83%
20,CCOCCCn1c(NC(=O)c2cnc(C)s2)nc2ccccc21,27.94%
21,CC(=O)Oc1ccnc(C(F)(F)F)c1C(C)=O,6.517%

row,Structure (SMILES),Percent Effect
1,Cc1noc(CN2CC(=O)N(C)c3ccccc3C2=O)n1,12.92%
2,COCC(=O)N1CCCC(c2nc(N)ncc2-c2cccc(F)c2)C1 (stereo not drawn),111.1%
3,NCCn1cc(C(=O)NCc2ccccc2Cn2cccn2)nn1,-26.32%
4,CN(C)S(=O)(=O)NCc1cccnc1Oc1ccc(F)cc1F,1.253%
5,CC(C)N1[C@H](Cn2cccn2)C[C@@H]2CN(C3CCOCC3)CC[C@@H]21.O=C(O)C(F)(F)F.O=C(O)C(F)(F)F.O=C(O)C(F)(F)F,7.148%
6,CC(C)(N)C(=O)N1CCCC1c1cncc(Oc2ccccc2)n1 (stereo not drawn),115.4%
7,COCC1CN(Cc2cc(C)on2)Cc2cnn(C)c21.O=C(O)C(F)(F)F.O=C(O)C(F)(F)F (stereo not drawn),-1.756%
8,CC(C(=O)NC1CC1)n1nc(-c2cccs2)cc(N)c1=O (stereo not drawn),130.1%
9,Cc1nc(C2CCCN(C(=O)c3cnn(C(C)(C)C)c3)C2)no1 (stereo not drawn),1.32%
10,Fc1cnc(N2CCOC3(CCN(Cc4cccs4)CC3)C2)nc1.O=C(O)C(F)(F)F.O=C(O)C(F)(F)F,104.4%
11,CNC(=O)[C@@H]1[C@@H](c2ccccc2)CN2CCN(Cc3cc(C)no3)C[C@H]12,101.2%
12,CCC(=O)NCC(=O)Nc1c(C)cnn1Cc1cc(F)ccc1F,-6.238%
13,O=S1(=O)C[C@@H]2[C@H](C1)N(Cc1cccc(O)c1)CCN2CC1CC1,-9.844%
14,Cc1ccc(S(=O)(=O)Cc2noc([C@@H]3C[C@@H](O)CN3C(C)C)n2)cc1,-1.954%
15,Cc1cc(C2CCCCN2C(=O)CN2C(=O)OC(C)(C)C2=O)no1 (stereo not drawn),120.5%
16,CCCc1nc(C)c(C(=O)NS(=O)(=O)c2cccnc2)s1,-11.93%
17,CC(C)n1cnnc1CN(C)C1CCCNC1 (stereo not drawn),-12.15%
18,COc1cccc(CNC(CN2CCN(C)CC2)c2ccccc2)c1 (stereo not drawn),-4.654%
19,NC(=O)CN1CC2(CCC1=O)CCN(Cc1ccc(Cl)c(F)c1)CC2,13.87%
20,COc1ccc(CCC(=O)NCCN2CCC(c3cccs3)CC2)cc1,160.9%
21,CC(=O)NCC(=O)N1Cc2cc(-c3cc[nH]n3)ccc2C1c1cnco1 (stereo not drawn),-23.15%
